# Where “and” joins values, the source holds several entries; their conditions need not be identical. Identical values can stand only once. Records with an inconclusive call do not appear. A call without a number means that no potency is given here. A structure can be active in one record and inactive in another. Calls of active or inactive are those of the source. Unless noted, the call rests on the fitted dose curve; in most records, active means well fitted curve in the direction sought with a large enough effect; inconclusive means small, poorly fitted or top-dose-only effect, or another doubt; inactive means no such curve, though single readings can be large; an effect the other way counts as inactive or inconclusive.
# What was measured:
# [1] = target: Voltage-gated inwardly rectifying potassium channel KCNH2 (Homo sapiens) (UniProt Q12809); test: qHTS Assay for Small Molecule Inhibitors of the Human hERG Channel Activity (AID 588834);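 further: lower thallium flux fluorescence means stronger hERG block; nearly all actives have a fitted effect of over 50% in size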; further: potency means the concentration at half of the fitted maximal effect
# Method in brief: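 Homogeneous FluxOR thallium flux assay using hERG-expressing U2OS cells (BacMam). Compound treatment about 10 minutes preceded stimulation; reduced fluorescence taken as channel block.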
# [2] = qHTS assay for small molecule antagonists of retinoid X receptor alpha signaling (AID 588546; active means well fitted inhibition curve with a large enough effect in the signal ratio, with a control signal flat, not every such curve was filed as active; the % refers to the signal ratio; further: potency means the concentration at half of the fitted maximal effect;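 on max response: cells stimulated with 9-cis-retinoic acid as agonist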); details: HEK293T RXRa-UAS-bla, beta-lactamase ratio, antagonist mode; measured here: W530 green channel, cytotoxicity proxy
# Method in brief: (§1)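 Beta-lactamase reporter inhibition, read as CCF4 fluorescence ratio (ex 405, em 460/530 nm) after 2 h at RT. HEK293T UAS-bla cells, 2500/well, were stimulated with 9-cis-RA at 500 or 100 nM final alongside test compound for 18 h at 37 C.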
# [3] = target: Retinoic acid receptor RXR-alpha (Homo sapiens) (UniProt P19793); test: as above; details: HEK293T RXRa-UAS-bla, beta-lactamase ratio, antagonist mode
# Method in brief: as §1
# [4] = S16 Schwann cell PMP22 intronic element firefly luciferase assay (AID 624032); further: nearly all actives have a fitted effect of over 30% in size; further: potency means the concentration at half of the fitted maximal effect
# Method in brief: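 Luciferase reporter of PMP22 intronic-element expression in stably transfected S16 rat Schwann cells, read by ONE-Glo luminescence after 24 h compound exposure at 37 C. Activity scaled between DMSO (0%) and positive-control PTC124; concentration-effect curves quality-classified.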
# [5] = target: Thyroid hormone receptor beta (Homo sapiens) (UniProt P10828); test: qHTS assay for small molecule agonists of thyroid hormone receptor beta signaling (AID 588545; calls by dose curve)
# Method in brief: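 Agonist-mode beta-lactamase reporter assay, HEK 293 cells, 2% charcoal/dextran FBS; cells plated 4 hrs, compound 18 hrs at 37 C, CCF4 2 hrs RT. Normalized to 10 nM T3 (100%) and DMSO (0%); Hill fit gives EC50, efficacy.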
# [6] = target: Luciferin 4-monooxygenase (Photinus pyralis) (UniProt P08659); test: Biochemical firefly luciferase enzyme assay for NPC (AID 624030); further: nearly all actives have a fitted effect of over 70% in size; further: potency means the concentration at half of the fitted maximal effect
# Method in brief: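 Direct inhibition of firefly luciferase enzyme (10 nM final, 50 mM Tris Acetate) assessed by luminescence within 5 minutes. Percent activity scaled between DMSO and PTC124 positive control, with concentration-effect curves classified by fit quality and response.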
# [7] = target: Vitamin D3 receptor (Homo sapiens) (UniProt P11473); test: qHTS assay for small molecule agonists of vitamin D receptor signaling (AID 588543; calls by dose curve)
# Method in brief: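 Measured: β-lactamase reporter activity (CCF4, 405 nm excitation, 460/530 nm emission) in HEK293T VDR-UAS-bla cells after 16 h compound exposure at 37 °C. Normalization against 50 nM 1α,25-dihydroxyvitamin D3 and DMSO; Hill-fit EC50.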
# [8] = qHTS assay for small molecule agonists of retinoid X receptor alpha signaling (AID 588544; calls by dose curve); details: HEK293T RXRa-UAS-bla, beta-lactamase reporter, 18 h; 530 nm emission
# [9] = target: Retinoic acid receptor RXR-alpha (Homo sapiens) (UniProt P19793); test: as above
# [10] = S16 Schwann cell viability assay (CellTiter-Glo assay) (AID 624031); further: nearly all actives have a fitted effect of over 70% in size; further: potency means the concentration at half of the fitted maximal effect
# Method in brief: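 Native S16 rat Schwann cells, 500-750 cells/well in DMEM with 10% FBS, dosed with compound after overnight culture and incubated 24h at 37 degree Celsius/5% CO2. Viability by CellTiter-Glo luminescence; % activity normalized to no-cell wells and DMSO-treated cells.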
# [11] = target: Thyroid hormone receptor beta (Homo sapiens) (UniProt P10828); test: qHTS assay for small molecule antagonists of thyroid hormone receptor beta signaling (AID 588547; active means well fitted inhibition curve with a large enough effect in the signal ratio, with a control signal flat, not every such curve was filed as active; the % refers to the signal ratio;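 further: cells stimulated with 0.4 nM T3 agonist during compound exposure; series mostly up to about 77 µM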); details: TR-UAS-bla HEK293, beta-lactamase ratio, antagonist mode, 18 h
# Method in brief: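 Inhibition of T3-driven (0.4nM final) beta-lactamase reporter activity was measured over 0.59 nM to 92 uM compound after 18 h at 37 C. The cells were GripTite HEK293 TR-UAS-bla in charcoal/dextran-stripped serum, with CCF4 ratio read-out and IC50 from Hill fits.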
# [12] = S16 Schwann cell PMP22 intronic element beta-lactamase assay (AID 624044; calls by dose curve; further: nearly all actives have a fitted effect of over 15% in size)
# Method in brief: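 Beta-lactamase reporter under a PMP22 intronic regulatory element in stable S16 rat Schwann cells; 24 h compound exposure. 460 nm blue signal normalized between DMSO (0%) and potassium clavulanate, with 535 nm FRET tracking viability; curves classed by r2 and response.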
# Thyroid hormone receptor beta (Homo sapiens), sequence (P10828 whole entry, looked up): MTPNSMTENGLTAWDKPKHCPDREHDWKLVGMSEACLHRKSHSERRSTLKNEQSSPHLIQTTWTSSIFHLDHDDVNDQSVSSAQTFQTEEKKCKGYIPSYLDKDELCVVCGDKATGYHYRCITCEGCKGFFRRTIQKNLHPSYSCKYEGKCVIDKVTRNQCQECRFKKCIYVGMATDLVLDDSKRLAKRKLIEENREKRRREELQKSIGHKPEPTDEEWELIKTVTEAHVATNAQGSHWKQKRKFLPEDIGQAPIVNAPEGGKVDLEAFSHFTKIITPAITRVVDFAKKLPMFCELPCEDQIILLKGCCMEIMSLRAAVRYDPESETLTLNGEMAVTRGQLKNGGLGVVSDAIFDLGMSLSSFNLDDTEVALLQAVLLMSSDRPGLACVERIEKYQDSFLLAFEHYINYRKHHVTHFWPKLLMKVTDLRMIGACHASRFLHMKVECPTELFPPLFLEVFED
# Voltage-gated inwardly rectifying potassium channel KCNH2 (Homo sapiens), sequence (Q12809 whole entry, looked up): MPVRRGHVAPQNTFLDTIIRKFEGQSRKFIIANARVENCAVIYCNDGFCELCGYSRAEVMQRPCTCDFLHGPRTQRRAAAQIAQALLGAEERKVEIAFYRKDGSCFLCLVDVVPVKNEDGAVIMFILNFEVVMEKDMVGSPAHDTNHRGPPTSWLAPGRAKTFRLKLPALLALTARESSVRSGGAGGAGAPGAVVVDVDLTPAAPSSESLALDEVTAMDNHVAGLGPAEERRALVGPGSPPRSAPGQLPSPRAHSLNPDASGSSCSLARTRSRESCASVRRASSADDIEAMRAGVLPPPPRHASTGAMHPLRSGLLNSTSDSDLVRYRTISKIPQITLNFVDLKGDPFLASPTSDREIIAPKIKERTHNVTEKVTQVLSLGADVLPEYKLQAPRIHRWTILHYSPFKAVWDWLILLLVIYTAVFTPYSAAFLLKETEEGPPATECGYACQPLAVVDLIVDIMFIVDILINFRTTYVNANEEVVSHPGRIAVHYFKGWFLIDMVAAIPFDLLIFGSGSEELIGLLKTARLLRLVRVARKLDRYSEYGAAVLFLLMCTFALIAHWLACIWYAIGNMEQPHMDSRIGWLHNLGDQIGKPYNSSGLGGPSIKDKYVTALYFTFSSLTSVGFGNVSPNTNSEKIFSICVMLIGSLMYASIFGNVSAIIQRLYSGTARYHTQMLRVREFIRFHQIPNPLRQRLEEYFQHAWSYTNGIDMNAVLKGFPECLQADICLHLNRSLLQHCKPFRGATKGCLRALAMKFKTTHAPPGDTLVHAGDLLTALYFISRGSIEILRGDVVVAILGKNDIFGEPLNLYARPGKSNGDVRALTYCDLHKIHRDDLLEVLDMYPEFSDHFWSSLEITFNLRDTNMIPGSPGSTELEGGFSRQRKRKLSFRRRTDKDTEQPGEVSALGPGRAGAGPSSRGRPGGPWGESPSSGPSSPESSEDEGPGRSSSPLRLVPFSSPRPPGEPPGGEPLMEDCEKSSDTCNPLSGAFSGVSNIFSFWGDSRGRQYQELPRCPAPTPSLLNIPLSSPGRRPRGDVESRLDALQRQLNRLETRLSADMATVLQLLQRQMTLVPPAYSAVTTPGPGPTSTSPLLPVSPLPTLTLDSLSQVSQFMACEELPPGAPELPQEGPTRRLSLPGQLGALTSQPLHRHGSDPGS
# Retinoic acid receptor RXR-alpha (Homo sapiens), sequence (P19793 whole entry, looked up): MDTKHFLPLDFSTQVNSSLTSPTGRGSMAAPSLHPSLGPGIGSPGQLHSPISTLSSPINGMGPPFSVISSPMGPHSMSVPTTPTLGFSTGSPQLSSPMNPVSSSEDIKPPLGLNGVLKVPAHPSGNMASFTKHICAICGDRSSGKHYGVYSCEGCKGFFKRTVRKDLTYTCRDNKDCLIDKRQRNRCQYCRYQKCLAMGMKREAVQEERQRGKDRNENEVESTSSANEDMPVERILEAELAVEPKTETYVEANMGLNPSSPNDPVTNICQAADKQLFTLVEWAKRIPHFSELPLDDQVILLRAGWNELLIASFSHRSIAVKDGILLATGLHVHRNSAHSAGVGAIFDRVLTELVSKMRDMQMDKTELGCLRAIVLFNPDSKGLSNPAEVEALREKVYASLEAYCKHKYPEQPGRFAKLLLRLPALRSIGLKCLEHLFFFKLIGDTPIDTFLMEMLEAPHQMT
# Luciferin 4-monooxygenase (Photinus pyralis), sequence (P08659 whole entry, looked up): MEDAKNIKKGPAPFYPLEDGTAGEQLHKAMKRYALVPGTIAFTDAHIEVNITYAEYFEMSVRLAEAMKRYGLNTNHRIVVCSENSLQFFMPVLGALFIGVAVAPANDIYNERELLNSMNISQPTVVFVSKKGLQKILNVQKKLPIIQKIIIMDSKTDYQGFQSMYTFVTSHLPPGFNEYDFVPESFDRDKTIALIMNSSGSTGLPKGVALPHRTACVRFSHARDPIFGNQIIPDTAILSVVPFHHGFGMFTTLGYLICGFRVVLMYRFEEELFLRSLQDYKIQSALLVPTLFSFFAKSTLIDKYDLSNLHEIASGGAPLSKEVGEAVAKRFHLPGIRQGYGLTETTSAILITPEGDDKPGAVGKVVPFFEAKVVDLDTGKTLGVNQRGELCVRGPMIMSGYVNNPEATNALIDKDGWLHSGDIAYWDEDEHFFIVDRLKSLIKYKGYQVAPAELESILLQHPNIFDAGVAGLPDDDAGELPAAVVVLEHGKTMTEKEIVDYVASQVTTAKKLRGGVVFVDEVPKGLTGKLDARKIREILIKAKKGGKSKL
# Vitamin D3 receptor (Homo sapiens), sequence (P11473 whole entry, looked up): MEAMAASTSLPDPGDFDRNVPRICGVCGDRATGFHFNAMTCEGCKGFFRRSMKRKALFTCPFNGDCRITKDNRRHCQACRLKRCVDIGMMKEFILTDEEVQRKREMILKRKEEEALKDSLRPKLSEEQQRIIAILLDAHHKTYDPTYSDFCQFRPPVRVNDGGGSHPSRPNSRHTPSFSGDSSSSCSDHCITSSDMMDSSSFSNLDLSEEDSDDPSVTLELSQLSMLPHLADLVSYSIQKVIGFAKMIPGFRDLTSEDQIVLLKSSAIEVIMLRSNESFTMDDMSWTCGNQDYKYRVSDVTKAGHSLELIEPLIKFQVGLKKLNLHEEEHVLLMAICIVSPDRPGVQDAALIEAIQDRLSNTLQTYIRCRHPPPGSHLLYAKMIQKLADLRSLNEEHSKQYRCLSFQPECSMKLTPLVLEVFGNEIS
compound,measurement,setting,value
CC1=C2[C@H]3OC(=O)[C@@H](C)[C@@H]3CC[C@@]2(C)C=CC1=O,Potency,[1],inactive
O=C(Nc1ccc(Cl)cc1)Nc1ccc(Cl)c(Cl)c1,max response,[2],-4.96%
same,Potency,[3],10 µM (active)
same,Potency,[4],inactive
C[C@@H]1CN(C2CCC(C#N)(c3ccc(F)cc3)CC2)CC[C@]1(C(=O)O)c1ccccc1 (some centres undefined),Potency,[1],inactive
C[C@H](N)[C@H](O)c1ccc(O)c(O)c1,Potency,[1],inactive
O=C(CCl)c1ccc(Cl)cc1Cl,outcome,[5],inactive
same,Potency,[1],inactive
same,Potency,[6],inactive
COCC(=O)N(c1c(C)cccc1C)C(C)C(=O)OC (centres undefined),outcome,[7],inactive
same,max response,[8],3.24%
same,outcome,[9],inactive
same,max response,[2],1.9%
same,max response,[3],-3.83% (inactive)
same,Potency,[1],inactive
same,Potency,[6],inactive
same,Potency,[10],inactive
same,Potency,[4],inactive
CNC(=O)Oc1cccc2ccccc12,outcome,[7],inactive
same,max response,[8],-5.93% and -0.426%
same,outcome,[9],inactive
same,outcome,[5],inactive
same,max response,[2],-8.18% and 5.92%
same,max response,[3],8.76% (inactive) and -2.97% (inactive)
same,activity change % (negative = inhibition),[11],-1.73% (inactive) and -9.05% (inactive)
same,Potency,[1],inactive
same,Potency,[6],inactive
same,Potency,[10],inactive
same,Potency,[12],inactive
CC[n+]1c(-c2ccccc2)c2cc(N)ccc2c2ccc(N)cc21,outcome,[7],inactive
same,max response,[2],-17.9%
same,Potency,[3],8.91 µM (active)
same,Potency,[6],inactive
same,Potency,[10],inactive
same,Potency,[4],inactive
NCc1cccnc1,Potency,[1],inactive
same,Potency,[6],inactive
same,Potency,[10],inactive
CCNc1nc(Cl)nc(NCC)n1,outcome,[7],inactive
same,max response,[8],-18.2%
same,outcome,[9],inactive
same,outcome,[5],inactive
same,max response,[2],-7.93%
same,max response,[3],2.68% (inactive)
same,activity change % (negative = inhibition),[11],3.97% (inactive)
same,Potency,[6],inactive
same,Potency,[10],inactive
same,Potency,[4],inactive
C[C@@H]1O[C@@H](O[C@@H]2C=C3CC[C@@H]4[C@H](CC[C@]5(C)[C@@H](c6ccc(=O)oc6)CC[C@]45O)[C@@]3(C)CC2)[C@H](O)[C@H](O)[C@H]1O,Potency,[1],inactive
O=C(NC(=O)c1c(F)cccc1F)Nc1cc(Cl)c(OC(F)(F)C(F)C(F)(F)F)cc1Cl (centres undefined),outcome,[7],inactive
same,max response,[8],11.9%
same,outcome,[9],inactive
same,outcome,[5],inactive
same,max response,[2],-7.96%
same,max response,[3],-7.55% (inactive)
same,activity change % (negative = inhibition),[11],4.04% (inactive)
same,Potency,[1],inactive
same,Potency,[6],inactive
CCCC[N+]1(C)[C@@H]2CC(OC(=O)[C@H](CO)c3ccccc3)C[C@H]1[C@@H]1O[C@@H]12 (some centres undefined),Potency,[1],inactive
Oc1c(Br)cc(Br)cc1Br,max response,[8],-20.6%
same,outcome,[9],inactive
same,outcome,[5],inactive
same,max response,[2],9.85% and -7.56%
same,max response,[3],-6.81% (inactive) and -18.8% (inactive)
same,activity change % (negative = inhibition),[11],15.6% (inactive)
same,Potency,[6],inactive
same,Potency,[10],inactive
same,Potency,[4],inactive
COP(=O)(OC)C(O)C(Cl)(Cl)Cl (centres undefined),outcome,[7],inactive
same,outcome,[5],inactive
same,Potency,[1],inactive
same,Potency,[6],inactive
same,Potency,[10],inactive
same,Potency,[4],inactive
same,Potency,[12],inactive
CN(C)C(=S)SSC(=S)N(C)C,outcome,[7],inactive
same,outcome,[5],inactive
same,max response,[2],18.1%
same,Potency,[3],44.7 µM (active)
same,Potency,[1],inactive and 44.7 µM (active)
same,Potency,[10],2.56 µM (active)
same,Potency,[4],1.44 µM (active)
CCCCCCCCCCCC[N+](C)(C)CCOc1ccccc1,outcome,[7],inactive
same,Potency,[1],2.82 µM (active) and 5.01 µM (active)
same,Potency,[6],inactive
same,Potency,[10],32.2 µM (active)
same,Potency,[4],25.6 µM (active)
same,Potency,[12],inactive
N#Cc1nn(-c2c(Cl)cc(C(F)(F)F)cc2Cl)c(N)c1S(=O)C(F)(F)F (centres undefined),outcome,[5],inactive
same,activity change % (negative = inhibition),[11],-25.5% (inactive)
same,Potency,[1],inactive
same,Potency,[6],inactive
same,Potency,[10],inactive
same,Potency,[4],10.2 µM (active)
Cc1ccc(N=CN(C)C=Nc2ccc(C)cc2C)c(C)c1,outcome,[7],inactive
same,max response,[2],-10.6%
same,max response,[3],-33.7% (inactive)
same,Potency,[6],inactive
same,Potency,[10],inactive
same,Potency,[4],inactive
same,Potency,[12],inactive
CCCCCCCCC(=O)NCc1ccc(O)c(OC)c1,outcome,[7],inactive
same,max response,[8],2.94%
same,outcome,[9],inactive
same,outcome,[5],inactive
same,max response,[2],-4.12%
same,max response,[3],-5.69% (inactive)
same,activity change % (negative = inhibition),[11],5.83% (inactive)
same,Potency,[1],inactive
same,Potency,[6],inactive
same,Potency,[10],inactive
same,Potency,[4],inactive
same,Potency,[12],inactive
CCOP(=S)(OCC)O/N=C(\C#N)c1ccccc1,outcome,[5],inactive
same,activity change % (negative = inhibition),[11],19.6% (inactive)
same,Potency,[6],inactive
COP(=S)(OC)Oc1ccc(Sc2ccc(OP(=S)(OC)OC)cc2)cc1,max response,[2],-1.68%
same,max response,[3],-19.4% (inactive)
same,Potency,[6],25.6 µM (active)
same,Potency,[10],inactive
C=CCOC(Cn1ccnc1)c1ccc(Cl)cc1Cl (centres undefined),outcome,[7],inactive
same,max response,[8],-17.1% and -12.6%
same,outcome,[9],inactive
same,outcome,[5],inactive
same,max response,[2],-20.1% and -17.9%
same,max response,[3],-20.3% (inactive) and -31.1% (inactive)
same,Potency,[6],inactive
same,Potency,[10],inactive
same,Potency,[12],inactive
C[C@@H]1C[C@@H]([C@H](O)CC2CC(=O)NC(=O)C2)C(=O)[C@@H](C)C1,max response,[8],-10.1%
same,outcome,[9],inactive
same,outcome,[5],inactive
same,activity change % (negative = inhibition),[11],-37.8% (inactive)
same,Potency,[1],inactive
C[N+]1(CCC(C(N)=O)(c2ccccc2)c2ccccc2)CCCCC1,Potency,[1],inactive
same,Potency,[6],inactive
same,Potency,[10],inactive
same,Potency,[4],inactive

# Reference: PubChem BioAssay (NCATS)
